About 4,000 (7.4%) of roughly 54,000 sequences were called active. No stated cut-off is given here; in the data, active = GI50 up to about 1.1 µM and inactive = higher. Not all results are given here. Measured potencies and affinities stand elsewhere.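 1) Cells in 96-well plates. 2) Compound, 48 h, 5 concentrations. 3) Linear interpolation between surrounding doses. 4) Unreached endpoint = highest concentration. GI50 marks 50% less growth.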
Test system: SNB-75
Experiment: NCI tumour cell line growth inhibition, 48 h

In order of rising GI50:
1. [Bis(aminomethyl)pentamethylenesilane]tetrachloropaltinum(IV), CHEMBL2146204  2.64 µM
2. CISPLATIN, CHEMBL11359  2.84 µM
3. [Bis(aminomethyl)pentamethylenesilane]dichloropaltinum(II), CHEMBL2146202  2.9 µM
4. [Bis(aminomethyl)ethylmethylsilane]tetrachloroplatinum(IV), CHEMBL2146192  3.53 µM
5. [Bis(aminomethyl)diethylsilane]tetrachloroplatinum(IV), CHEMBL2146203  3.8 µM
6. [Bis(aminomethyl)tetramethylenesilane]tetrachloropaltinum(IV), CHEMBL2146189  5.7 µM
7. [Bis(aminomethyl)dimethylsilane]dichloroplatinum (II), CHEMBL2146201  9.23 µM
8. [Bis(aminomethyl)dimethylsilane]tetrachloroplatinum(IV), CHEMBL2146190  11.5 µM
9. mu-(1,7-nanodiamine-N,N')bis-(cis-aminedichloroplatimum (II)), CHEMBL2146215  12.4 µM
10. cis-Bis[[(trimethylsilyl)methyl]amino]tetrachloroplatinum(IV), CHEMBL2146191  15 µM
11. [Bis(aminomethyl)tetramethylenesilane]dichloropaltinum(II), CHEMBL2146205  29.5 µM
